D2 antag: D2 dopamine receptor (human) antagonism. P14416. HEK293 TREx D2 cells, calcium flux, dopamine EC80. inhibition, % at 10 µM. 340,000 tested, 2% active. AID 485344; in the data active means inhibition above about 30%; inactive means below that, where a call was filed; further: 0% is about no effect
Target sequence (P14416 whole entry, looked up): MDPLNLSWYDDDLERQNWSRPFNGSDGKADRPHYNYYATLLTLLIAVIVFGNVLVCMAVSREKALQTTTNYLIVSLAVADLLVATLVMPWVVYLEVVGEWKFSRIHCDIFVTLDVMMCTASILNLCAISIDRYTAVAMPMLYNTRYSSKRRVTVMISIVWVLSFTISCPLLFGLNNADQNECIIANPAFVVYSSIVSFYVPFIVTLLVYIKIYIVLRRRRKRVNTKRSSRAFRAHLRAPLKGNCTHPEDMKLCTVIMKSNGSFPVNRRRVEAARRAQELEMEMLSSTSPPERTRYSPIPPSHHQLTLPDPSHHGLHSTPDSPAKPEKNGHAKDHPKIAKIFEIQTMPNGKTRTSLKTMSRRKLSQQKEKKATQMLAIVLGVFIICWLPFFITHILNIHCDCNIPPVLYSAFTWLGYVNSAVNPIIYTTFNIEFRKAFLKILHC
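Calcium flux kinetic readout in an inducible HEK293 TREx D2 line plated overnight at 30 C. After 180 s compound exposure, an EC80 dopamine challenge follows with another 180 s kinetic read to detect antagonism.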
D2 ag-1: activates the human D2 dopamine receptor; activation, % at 2 µM; HEK293 T-REx D2 cells, calcium flux agonist mode; 340,000 tested, 0.53% active; AID 485358; P14416;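 active means activation over 3 SD above normal in the single-dose calcium agonist read, cut at about 30% in these data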; further: 0% is about no effect
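Tetracycline-induced HEK293 Trex cells with D2 receptor force-coupled to calcium signaling, plated overnight at 30 C and loaded with no-wash calcium dye. Calcium flux read kinetically for 180 s after compound addition; responses flag agonists.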
D2 PAM-1: positive allosteric modulators of human D2 dopamine receptor; DiscoveRx D2 beta-arrestin cells, luminescence, 90 min; 100% = 57 uM dopamine signal; potentiation, % (test concentration not listed); 360,000 tested, 0.23% active; AID 624464; in the data active means potentiation above about 50%
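PathHunter D2 cells, attached overnight at 37 deg C, received compound in DMSO plus dopamine at EC20 (50 nM final) for 90 min at 37 deg C. Beta-arrestin recruitment was read as luminescence after 1 h with detection reagent at ambient temperature.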
D2 ag-2: activates the human D2 dopamine receptor; P14416; DiscoveRx PathHunter D2 beta-arrestin, luminescence, 90 min; 100% = 57 uM dopamine signal; activation, % (test concentration not listed); 360,000 tested, 0.084% active; in the data active means activation above about 40%
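Agonist mode: compounds alone added to overnight-plated D2 PathHunter cells for 90 min at 37 C, with 57 uM final dopamine (EC100) defining full response. Beta-arrestin recruitment detected by chemiluminescent reagent, read after 1 h at ambient temperature.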
D2 PAM-2: positively modulates the human D2 dopamine receptor allosterically. potentiation, % at 10 µM. HEK293 T-REx D2, calcium flux, EC20 dopamine potentiation. 340,000 tested, 0.34% active;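 active means potentiation over 3 SD above the plate norm, cut at about 30% in these data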; further: 0% is about no effect
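Cells plated with tetracycline inducer and held overnight at 30 C; calcium dye loaded 30–90 min at room temperature; baseline taken, compound added and read 180 s; EC20 dopamine then added and read 180 s.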
Numbers without * were called inactive; ? = inconclusive; / = no result shown. The list is not random: actives were taken first. Their share in the collection is about 2.4%.

SMILES	D2 antag	D2 ag-1	D2 PAM-1	D2 ag-2	D2 PAM-2
COc1cc(-c2nc3ccccn3c2/N=C/c2cc(OC)c(OC)c(OC)c2)ccc1O	/	/	52*	6	/
CCc1cc(=O)n2[nH]c(-c3ccccc3)c(-c3ccccc3)c2n1	-12	1	-10	-3	-5
N/C(=N\OC(=O)c1ccc(Cl)c(Cl)c1)c1cccnc1	-4	0	117*	?	-9
CCN(CC)C(=O)CN1CCN(c2ccccc2F)CC1	7	0	-18	0	-7
O=C(O)c1ccsc1Cc1cccs1	/	/	-1	-2	/
FC(F)(F)c1ccccc1NC(=S)N1CCCC1	8	0	-4	-3	-1
COc1ccc(NC(=O)/C=C/c2cc(Br)ccc2OC)cc1	49*	-1	-43	-2	-21
COc1ccc(CNC(=O)c2ccc3nc(CCc4ccccc4)oc3c2)cc1OC	/	0	/	/	8
O=C(c1ccco1)N1CCN(C(=O)c2cc3cc([N+](=O)[O-])ccc3oc2=O)CC1	-13	1	-3	1	6
COC(=O)c1c(NC(=O)c2ccco2)sc2c1CCC2	2	-3	5	-6	30*
CCCCOc1ccccc1Cn1c(=O)oc2ccc(C)cc21	31*	1	-4	1	7
CC(NCc1ccc2c(c1)OCO2)C(=O)N1CCc2ccccc21 (configuration not stated)	44*	-1	-40	-7	-27
CC(C)Cn1c(=O)c2ccccc2n2c(CCC(=O)Nc3cccc(Cl)c3)nnc12	/	0	/	/	10
Cc1ccc(OCC(=O)Nc2c(C(=O)c3ccc(Cl)cc3)oc3ccccc23)cc1C	/	0	/	/	13
C[C@H](CO)N1C[C@H](C)[C@@H](CN(C)S(=O)(=O)c2cccs2)Oc2c(NS(=O)(=O)c3cn(C)cn3)cccc2C1=O	/	/	-4	-2	/
CC(=O)OCCNc1nc(-c2ccccc2)nc2ccccc12	38*	1	0	-6	-1
COc1ccc(CNc2ncnc(N)n2)cc1	14	1	4	-1	-6
CCn1c(C)nc2cc(C(=O)N/N=C/c3ccc(O)c(O)c3O)ccc21	-6	32*	16	1	-7
COCCNc1nc(Nc2ccc(C#N)cc2)c2sccc2n1	/	/	-1	6	/
Cc1nc(Nc2ccc(S(N)(=O)=O)cc2)oc1C	1	1	10	-3	49*
CCSC1=NSC2=NC(=O)/C(=C\c3coc4ccccc4c3=O)C(=N)N12	12	100*	?	-1	-7
O=C(NN=Cc1cc(Cl)ccc1[N+](=O)[O-])c1ccco1	/	/	4	13	/
COc1cc(NC(=O)c2ccc3c(SCC(=O)O)c4c(nc3c2)CCC4)cc(OC)c1OC	36*	-1	-10	-2	-11
CCOc1cc(C(=O)NCCN2CCOCC2)cc(OCC)c1OCC	18	-2	-13	-3	42*
CCN1CCN(C(c2ccc(SC)cc2)c2c(O)cc(C)n(Cc3ccco3)c2=O)CC1 (configuration not stated)	/	1	/	/	-4
SMILES	D2 antag	D2 ag-1	D2 PAM-1	D2 ag-2	D2 PAM-2
COCc1cc(C)nc2sc3c(c12)NC(c1ccc(O)cc1)N(c1ccc(OC)cc1)C3=O (configuration not stated)	/	2	/	/	5
CC(C)(C)c1ccc2c(c1)OCC(C(=O)O)O2 (configuration not stated)	/	/	2	-4	113*
CC(C)n1c2ccccc2c2nc3ccccc3nc21	-10	-1	-19	-6	40*
COc1cccc(S(=O)(=O)Nc2cccc(C(=O)N3CCCC3)c2)c1	-3	0	-5	6	-1
O=C(NCc1ccccc1Cl)c1ccc(NC(=O)c2nsc3ccccc23)cc1	/	1	/	/	-6
COC(=O)C1=CN(Cc2ccc(OC)cc2)C=C(C(=O)OC)C1c1cc(OC)c(OC)c(OC)c1	-30	0	-4	6	-3
CC(C)(C)c1cc(C(=O)N/N=C/c2cc3c(cc2Br)OCO3)n[nH]1	49*	-2	-45	6	-21
O=c1[nH]c(C2CCN(S(=O)(=O)/C=C/c3ccccc3)CC2)nc2c1nnn2Cc1ccccc1	21	0	-1	0	10
Cn1c(C(=O)N2CCN(Cc3ccc4c(c3)OCO4)CC2)cc2sccc21	100*	0	-19	-2	-22
CNC(=O)c1c(NC(=O)c2cc(=O)c3ccccc3o2)sc2c1CCC2	/	1	/	/	-7
COc1ccccc1N1CCN(C(=O)c2ccoc2C)CC1	35*	1	-5	0	-6
Cc1cc(NC(=O)CSc2nnc(-c3ccccc3)o2)no1	/	/	-3	1	/
CCc1ccc(NCc2cc3ccc(OC)cc3n(CC(=O)Nc3cccc(Cl)c3C)c2=O)cc1	/	-1	/	/	2
O=C(NCCN1CCN(C(=O)c2cccc(Br)c2)CC1)C(=O)Nc1ccc(Br)cc1	3	0	-9	-2	2
CCOc1ccc(-n2c(SCC(=O)Nc3ccc(F)cc3)nc3c([nH]c4ccccc43)c2=O)cc1	/	1	/	/	-2
COc1ccc(NC(=O)C(c2ccc(OC)cc2)N(C)C(=O)CNC(C)=O)cc1 (configuration not stated)	38*	0	-9	-1	-4
CC(C)NCC(O)c1ccc(O)c(O)c1 (configuration not stated)	17	5	-2	-1	33*
Cc1cc(=O)[nH]c(SCC(=O)Nc2ccc3c(c2)CCC3)c1C#N	36*	0	1	5	6
Fc1ccc(/C=N/n2c(C3CCCCC3)n[nH]c2=S)cc1	50*	0	-6	?	7
Cc1ccc(CN2C(=O)C(=O)N(CC(N)=O)C2=O)cc1	-11	1	-11	-3	-5
O=C(Nc1nnc(C(F)(F)F)s1)c1ccc(Br)s1	35*	19	-6	-10	-18
Brc1cccc(CN2CCCCCC2)c1	-2	-1	-4	-3	-12
CCOc1ccc(Nc2cc(C)c(C#N)c3nc4ccccc4n23)cc1	/	-2	/	/	-3

High-throughput results: PubChem, National Center for Advancing Translational Sciences (NCATS)
